Results on 69 sequences are retold here after PubChem BioAssay AID1508600 (Functional Genomics Laboratory (NCATS/FGL), 2020).

In all, about 53,000 sequences went through this assay and about 3,700 (7%) were called active. Many of the other results were omitted from the sample, so actives are more common in it than they were. Unmarked numbers belong to inactive results.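 How the source made its calls: active means gene knockdowns whose robust z-score for IL-1 alpha signal is at least 2 or at most -2, so actives lie on both sides; inactive means the rest.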

A short description of this assay: Components of the Cytosolic LPS Sensing Pathway: Gene Identification via Genome-wide siRNA Screen.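 Further: robust z of the log signal after scaling to non-targeting control siRNA wells of the plate.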 The following applies: RAW264.7 macrophages, IL-1a HTRF, actives lie on both sides, screened at 100 nM (by protocol), cells primed 5 h with Pam3CSK4 first. In outline:
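RAW264.7; siRNA 100 nM final, RNAiMAX, 48h 37 degrees C; Pam3CSK4 5 h; LipidA + TransIT-TKO 24 h; IL-1a HTRF; CellTiter-Glo viability; robust z vs negative-control median.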
For GCAACAUUAGGAUUUAUAGTT against Gask1b, the z-score is 0.0376.

Take CCAGUUUAUCACAUAACCUTT against Wasl: the z-score is -0.928.

Turning to CCUCACAAUAUCUUUAGAATT against Cep162, the z-score is -0.0322.

Take GGAACAUUUCUGGAUUGUUTT against Muc1: the z-score is -0.503.

GGCUUCUACCUUCGAGACUTT against Carns1: the z-score was -2.3 (active).

With GCCUUAUCCUGAGAAUGGCTT against Lrrc47, the z-score is -0.61.

On to GGAGAAAUUUAAGAAGAGUTT against Xrcc5, for which the z-score is 0.674.

As for GGAAAUGACGAGAAGAAAGTT against Mapt, the z-score is -0.0597.

GGACAAGAACUUAGUGAUGTT against Emc9: the z-score was 0.522.

As for GGCCCAGAACAGAAAACUCTT against Clec1a, the z-score was -0.582.

As to GGAUAGAGACUGCUGGGUUTT against Zfp579, the z-score was 0.248.

Regarding GGAUAAAGGAAUCUGAUCUTT against Unc80, the z-score is -2.58 (active).

For GGUCGAAAGAAUAAUUUGUTT against Cct6a, the z-score is -0.628.

Turning to GGUUACAUAUCAGUUGAAATT against Slc35a3, the z-score is 0.032.

GGCCACCUAUGAUGGAAAUTT against Kdelr2: the z-score is -0.379.

As for GGACGAUCAUGACAAGAUGTT against Psmb2, the z-score was -2.35 (active).

As to CCAAUUAUUAUCCAAGGGCTT against Slc16a6, the z-score was -0.0144.

GCUCAGCAGGAAAUAACAGTT against Ccdc90b: the z-score was -2.06 (active).

As to GGUUACUCCUUUUUAUGUATT against Bex1, the z-score was -1.1.

As to GCUCAUUCGUCCUCACAGUTT against Olfr312, the z-score is -1.11.

GGUUGGACAAAAAGAAUCUTT against Ifngr1: the z-score was 0.507.

Regarding GCAAGAUCCCGACACAUACTT against Tead4, the z-score was -2.22 (active).

Regarding CCUCUCAACCACUGACUGATT against Gpatch4, the z-score is 0.836.

Take GGCAGAACGGAAUAAAAUGTT against Stag2: the z-score is -3.03 (active).

Turning to GCAACAUCCAGGCUUGCCUTT against Tmem107, the z-score is -0.874.

GGCUCUGCUAUUUCUCCUGTT against Olfr17: the z-score was -1.16.

Turning to CGUGGCUCACAAUAAAUGCTT against Cfd, the z-score was 0.385.

For GCUUUGUUGCCCUACUACCTT against Pacrg, the z-score is -2.26 (active).

In the case of CAUUGUCAUUCUAGUUGCATT against Olfr1251, the z-score is 0.64.

As to GUGUAGCUCUUCACAGUUATT against Fgf2os, the z-score is 0.673.

Regarding GGUGUUGGAAGAGAUGCUGTT against Ap3m2, the z-score is 0.405.

For GGUUCCUCAUUUGUAGAUGTT against D830050J10Rik, the z-score was -1.19.

GGCCUUCAGUCAAGCAUCATT against Myom1: the z-score was 0.906.

For the sequence “CCAUUAAAAACCCAGAGGATT against Lyve1”, the z-score was 0.0705.

As for GGCUAGAAAACCUCUAUCUTT against Lrrc18, the z-score is -2.11 (active).

For GGGUCUGGUUCUGUAACCATT against Pou4f3, the z-score was -1.94.

In the case of GGCACAGAAGAAUGAGAGATT against Schip1, the z-score was 0.217.

GGUACAUUGGCAUUGUGAATT against Hnrnpf: the z-score is 0.525.

For the sequence GGUGUACGAGAUCCAGGACTT against Eif3l, the z-score is -0.699.

For GGUGUUUUUGUCCAGGUCATT against Kcnk3, the z-score is -0.618.

Take GGAUCUUCGUACUAGAGGCTT against Cenpx: the z-score was 0.0358.

As to GGAAGAAGACACAAAAAAUTT against Rcan3, the z-score is 3.53 (active).

For GGAUGAUCGGCACUAUAACTT against Otulin, the z-score was 1.81.

With GGCCCUGUGUCAAAUCAGUTT against Zfand6, the z-score was 2.1 (active).

As for GAUACCAAGCUAAAAGAUCTT against Ear10, the z-score is 0.0579.

In the case of CGCGGUGGAGCUUCGAGAATT against Nrtn, the z-score was 0.374.

For the sequence GGAGACUGUCAGAAAGUUATT against Olfr1164, the z-score was -0.769.

Take GGAUGACCAGAACUUCAGUTT against Zfp956: the z-score is 2.84 (active).

For the sequence GGUAUGGAAGACAAAACCUTT against Nlrp1a, the z-score is 0.61.

On to GGGUAGGUAUCAAAAUAAUTT against 6030452D12Rik, for which the z-score is 0.172.

As for GGUAUCACUACUUUUUAGUTT against Eri3, the z-score is -0.742.

As to CGACCAGAGUGGAUACCUGTT against Ocm, the z-score was 1.98.

In the case of GGUCAAACUUCAAUAGACATT against Zkscan6, the z-score was 2.01 (active).

In the case of GGUGCUGGUGGAUGAACUATT against Nags, the z-score is -1.5.

In the case of GGGUCUUUAAACUGAAAGATT against Sh3pxd2a, the z-score was 0.0777.

For the sequence CCCGCUAUUACGUUUUUCUTT against Mtarc2, the z-score was -0.498.

Take GGUUCUGACAGACAAAAUUTT against Luc7l3: the z-score is -0.379.

With GCUGUUCUGCAAAACUGGATT against Rbpms, the z-score was -1.36.

With GGCAUGAUGCUGAUCAUUCTT against Olfr1100, the z-score was -0.0763.

On to GGGUGAGAUAGGAAAGUGGTT against Rab43, for which the z-score is -0.111.

Turning to GGCUUUUAGUACUGAUAGUTT against Neu3, the z-score was 2.6 (active).

Consider GCAUGACUCUCAGGUCAAGTT against Lman2, for which the z-score is 1.54.

For GCAGAAAUUAACAAGUCUCTT against Kif2c, the z-score was 0.816.

Turning to GGCAAAGGCUAUCGCUCACTT against Smpd2, the z-score is -1.46.

As for GGAACUCUGGAAUAAUCUGTT against St6galnac2, the z-score was 1.58.

For the sequence GGAUGAAAGCAAAGACAAGTT against Zscan21, the z-score is 2.63 (active).

As to GGAGAACAGUCUUGAGAAATT against Crisp3, the z-score is -0.712.

As for GGAAGAUCUCAGUGAGCAUTT against Gpcpd1, the z-score is 0.69.

Turning to GCUGUACACAGUGAGGAAGTT against Gcat, the z-score is 5.42 (active).
